Sampled rows, rich in hits. Any-hit rate of the full collection: about 17%.
TDP1 cell noCPT: qHTS for Inhibitors of human tyrosyl-DNA phosphodiesterase 1 (TDP1): qHTS in cells in absence of CPT | Potency, µM (top dose mostly 46.2 µM), for inactives: at the top dose activity change, negative = growth inhibition, hits mostly inhibitors | 420,000 tested, 15% active | DT40 Tdp1-/- hTDP1 cells, no CPT, ATP luminescence, 48 h; note: % is set by controls: 0 for no effect and ±100 for the full control effect; nearly all actives have a fitted effect of over 55% in size
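No-CPT arm: Tdp1-/-;hTDP1 DT40 cells (400/well) plus compounds, incubated ≥48 hr at 37 °C. Readout CellTiter-Glo luminescence.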
TDP1 block: qHTS Assay for Inhibitors of Tyrosyl-DNA Phosphodiesterase (TDP1). Tyrosyl-DNA phosphodiesterase 1 (Homo sapiens), Q9NUW8. recombinant TDP1, AlphaScreen DNA substrate cleavage. Potency, µM (titrated, usually from 130 µM), without a hit: at the highest dose activity change, negative = inhibition, hits mostly inhibitors. 350,000 tested, 0.28% active. AID 485290, 2010; note: % is set by controls: 0 for no effect and ±100 for the full control effect; nearly all actives have a fitted effect of over 40% in size
Target sequence (Q9NUW8 whole entry, looked up): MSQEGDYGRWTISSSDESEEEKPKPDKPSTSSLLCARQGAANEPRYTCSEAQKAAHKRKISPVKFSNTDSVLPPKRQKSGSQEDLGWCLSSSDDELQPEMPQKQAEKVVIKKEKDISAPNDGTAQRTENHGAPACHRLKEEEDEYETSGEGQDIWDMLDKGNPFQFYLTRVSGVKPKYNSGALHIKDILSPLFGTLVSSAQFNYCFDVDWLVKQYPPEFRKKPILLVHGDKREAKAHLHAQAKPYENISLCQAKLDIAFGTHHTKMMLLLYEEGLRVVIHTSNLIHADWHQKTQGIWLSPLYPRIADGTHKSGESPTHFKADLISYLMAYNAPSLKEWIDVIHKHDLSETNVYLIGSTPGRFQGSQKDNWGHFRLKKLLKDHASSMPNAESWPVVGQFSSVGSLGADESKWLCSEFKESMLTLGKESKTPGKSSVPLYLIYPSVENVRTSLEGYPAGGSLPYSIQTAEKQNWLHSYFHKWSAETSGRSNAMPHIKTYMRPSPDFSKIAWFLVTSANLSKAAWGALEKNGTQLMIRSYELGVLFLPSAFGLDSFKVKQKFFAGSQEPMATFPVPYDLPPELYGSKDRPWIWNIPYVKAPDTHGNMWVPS
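Compounds were preincubated with Tdp1 (1 nM final) for 15 min at room temperature before substrate (15 nM final) started a 5 min reaction; beads (10 ug/ml final) were then added for 10 min before AlphaScreen detection.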
DT40 TDP1 CPT: qHTS for Inhibitors of human tyrosyl-DNA phosphodiesterase 1 (TDP1): qHTS in cells in presence of CPT; chicken DT40 Tdp1-/-;hTDP1 cells + 20 nM CPT, ATP luminescence, 48 h; Potency, µM (titrated, usually from 46.2 µM), without a hit: top-dose activity change, negative = growth inhibition, hits mostly inhibitors; 420,000 tested, 12% active; AID 686979, 2013; note: % is set by controls: 0 for no effect and ±100 for the full control effect; nearly all actives have a fitted effect of over 55% in size
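Chicken DT40 Tdp1-/- cells stably complemented with human TDP1 were seeded at 400 cells/well in medium containing 20 nM camptothecin, exposed to pin-transferred compounds, and grown at 37 °C for at least 48 hr. Viability was read as ATP luminescence.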
ClpP mod: qHTS Assay for Activators of ClpP; purified B. subtilis ClpP, FRET peptide cleavage, 20 min; 340,000 tested, 1.9% active; ATP-dependent Clp protease proteolytic subunit (Bacillus subtilis (strain 168)), P80244; Potency, µM (titrated, usually from 57.5 µM), for inactives: top-dose activity change, negative = active; AID 651965, 2013; active = well fitted falling curve with a large enough effect; inconclusive = small, poorly fitted or top-dose-only effect; inactive = no such curve, though single readings can be large or run the other way; note: the source files actives as falling curves though it sought activators and does not explain the sign; nearly all actives have a fitted effect of over 65% in size
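Purified B. subtilis ClpP, 10 microg/mL final in Tris/HCl pH8 with KCl, BSA, glycerol and Tween-20, cleaved an Abz/nitrotyrosine-quenched decapeptide. Fluorescence (ex 320, em 430) was read at 0 and 20 min at room temperature. Delta was normalized to 5.8 microM ADEP and DMSO/no-enzyme controls.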
Starred values were filed as active, the others as inactive; ? = inconclusive; nt = no result given; [ ] = remark or other dose. Unless noted, calls come from the whole dose curve; as a rule, active = well fitted curve in the direction sought with a large enough effect; inconclusive = small, poorly fitted or top-dose-only effect, or another doubt; inactive = no such curve, though single readings can be large; an effect the other way counts as inactive or inconclusive. Potency is the fitted concentration of half-maximal effect.

SMILES	TDP1 cell noCPT	TDP1 block	DT40 TDP1 CPT	ClpP mod
COCOCCn1cc(CN2CCS(=O)(=O)N(Cc3ccc(-c4ccncc4)cc3)C(C(C)C)C2=O)nn1 (stereo not given)	-98%	nt	-99%	-8%
COc1ccc2c(C)c(CCC(=O)NCCc3ccccc3OC)c(=O)oc2c1	?	9%	?	4%
COc1ccc(-c2nn(-c3ccccc3)cc2CNCCN2CCOC2=O)c(F)c1	?	4%	?	nt
Cn1c(=O)c([N+](=O)[O-])c(Cl)c2ccccc21	4.6µM*	1%	2.6µM*	-2%
Cc1cc(-c2ccc(C(C)C)c(S(=O)(=O)N3CCC(C)CC3)c2)on1	18µM*	-4%	26µM*	-7%
CCOc1ccc(NC(=O)C(C)Sc2nnc3cc(C)c4ccccc4n23)cc1 (stereo not given)	?	2%	?	-1%
O=C(c1ccc2nsnc2c1)N1CCN(c2ccc([N+](=O)[O-])cc2)CC1	21µM*	5%	21µM*	0%
COCc1nnc(NC(=O)c2c(-c3c(Cl)cccc3Cl)noc2C)s1	?	0%	13µM*	-1%
CCCSc1nc(NCc2ccco2)c2c3c(sc2n1)COC(C)(C)C3	?	0%	-24%	-21%
COc1ccc(NC(=O)CSC2=Nc3ccccc3C3=NC(CCC(=O)NC4CCCCC4)C(=O)N23)cc1 (stereo not given)	-26%	5%	?	-2%
C/C(Cl)=C/Cn1c(SC(C)C)nc2c1c(=O)[nH]c(=O)n2C	16µM*	-2%	?	-1%
C=CCN1C(=O)S/C(=C/c2ccc(Sc3nc4ccccc4[nH]3)o2)C1=O	21µM*	7%	23µM*	1%
CC1CCCN(S(=O)(=O)c2ccc(NC(=O)C3CCN(C(=O)c4ccco4)CC3)cc2)C1 (stereo not given)	13µM*	7%	21µM*	nt
CCOC(=O)C1CCCN(C(=O)c2ccc(-c3ccccc3)cc2)CC1 (stereo not given)	?	nt	16µM*	2%
O=C(/C=C/c1cccc([N+](=O)[O-])c1)Nc1cc(C(=O)O)cc(C(=O)O)c1	?	-5%	?	nt
O=C(c1ccccc1)N1CCOC(O)(c2ccccc2)C1c1ccccc1 (stereo not given)	-32%	nt	?	0%
CC1(C)CC(=O)C(C=NCC2CCN(C(=O)Cc3ccccc3)CC2)=C(O)C1	?	0%	8%	nt
Clc1ccc(Cl)c(OCCCCN2CCNCC2)c1	?	7%	5.8µM*	nt
COCCn1c(SCc2nc3ccccc3c(=O)[nH]2)nc2ccccc2c1=O	?	9%	?	-2%
COc1cc(/C=C2/SC(=O)NC2=O)ccc1OCc1ccccc1	?	nt	-18%	-9%
C/C(=N\O)c1ccc(Cl)c(Cl)c1	9%	nt	5%	1%
N#C/C(=C\c1ccc(OCc2ccc(Cl)cc2)cc1)C(=O)Nc1cccc(C(=O)O)c1	-1%	35µM*	6%	nt
CC(=O)Nc1ccc2[nH]c3ccccc3c2c1	1%	5%	-13%	-20%
CN[C@@H]1[C@@H](O[C@H]2O[C@H](CO)[C@@H](N)[C@H](O)[C@H]2O)O[C@H]2C[C@@H](N)[C@@H](O[C@H]3[C@H](O)[C@@H](O)[C@H](N)C[C@@H]3N)O[C@@H]2[C@@H]1O	-4%[21.1 µM]	nt	-5%[21.1 µM]	nt
COc1ccc(Nc2cc(C)c3cc(NC(=O)c4cc(OC)cc(OC)c4)ccc3n2)cc1	7.3µM*	9%	9.2µM*	?
SMILES	TDP1 cell noCPT	TDP1 block	DT40 TDP1 CPT	ClpP mod
CCC(C)Sc1cc(C)c(C#N)c2nc3ccccc3n12 (stereo not given)	16µM*	6%	18µM*	3%
C[C@H]1CN([C@@H](C)CO)C(=O)CCCn2nncc2CO[C@@H]1CN(C)Cc1ccc(C(F)(F)F)cc1	-29%	nt	3%	-1%
Cc1csc2ncnc(N3CCN(C(=S)Nc4ccc(F)cc4F)CC3)c12	15µM*	4%	?	1%
CC(C)c1ccc(NC(=O)Nc2cnccn2)cc1	7.3µM*	1%	12µM*	-12%
COc1ccc(OC)c(Nc2nc(-c3ccncc3)nc3ccccc23)c1	7.3µM*	nt	18µM*	nt
O=C(Nc1cccc(C(F)(F)F)c1)c1cccnc1N1CCN(c2ccccc2)CC1	18µM*	-7%	?	-5%
CC(NC(=O)c1cccnc1)C(c1cccs1)N1CCN(c2ccccc2F)CC1 (stereo not given)	?	-2%	23µM*	nt
Cc1nc(S(=O)(=O)N2CCN(c3cccc(Cl)c3)CC2)cn1C	-8%	7%	-6%	-1%
CC(=O)c1ccc(N2CCN(C(=O)c3ccc(-c4ccccc4)cc3)CC2)cc1	13µM*	-3%	?	nt
O=c1cc(O)c2sc(Nc3ccc(F)c(Cl)c3)nc2[nH]1	3.7µM*	5%	3.3µM*	nt
O=C(NCc1cccnc1)c1ccc(NC(=O)c2ccc([N+](=O)[O-])cc2)cc1	9.2µM*	2%	13µM*	-1%
CC(=O)OC[C@@H]1O[C@@H](O/N=C2/C[C@@H](O)[C@@H](O)[C@@H]3[C@@H]4C(=O)N(C[C@@H]5CCCO5)C(=O)[C@H]4CC[C@@H]23)[C@H](OC(C)=O)[C@H](OC(C)=O)[C@@H]1OC(C)=O	nt	5%[21 µM]	nt	nt
Cc1ccc(NS(=O)(=O)c2cc3c(cc2-c2cn[nH]c2)NC(=O)CO3)cc1C	nt	-1%	nt	nt
Cc1ccc(OCC(=O)N(Cc2ccco2)Cc2ccco2)cc1	16µM*	7%	?	-1%
COc1ccc(CNn2c(-c3ccccc3F)nc3ccccc3c2=O)cc1OC	18µM*	-1%	?	nt
CC1(C)O[C@@H]2[C@@H](O1)C(c1ccccc1)(c1ccccc1)OP(=O)(O)OC2(c1ccccc1)c1ccccc1	nt	4%	nt	nt
COc1ccc(Cl)cc1N1C(=O)CC(N2CCN(S(=O)(=O)c3ccccc3F)CC2)C1=O (stereo not given)	-8%	2%	-15%	nt
C[C@H](CO)N1C[C@H](C)[C@@H](CN(C)S(=O)(=O)c2ccccc2)Oc2ccc(NC(=O)Nc3ccccc3)cc2C1=O	?	3%	-91%	-2%
CCOC(=O)Cc1cc(-c2ccc(F)cc2)nc2ccc3ccccc3c12	29µM*	-2%	?	22µM*
CO[C@H](C(=O)N(C)C[C@@H]1OCc2ccccc2-c2c(n(C)c3ccccc23)C(=O)N([C@H](C)CO)C[C@@H]1C)c1ccccc1	?	nt	-12%	1%
CCNCCC(=O)N1c2ccccc2Sc2ccc(C(F)(F)F)cc21	-56%	nt	?	-2%
O=S(=O)(c1ccccc1Br)N1CCN(c2nc(-c3ccccc3)nc3ccccc23)CC1	14µM*	0%	?	-7%
CCC1CCCCN1C(=O)c1ccc(OC2CCN(C(=O)CCOC)CC2)cc1 (stereo not given)	-3%	5%	-17%	-1%
COC(=O)c1[nH]c2ccccc2c1NC(=O)CN1CCN(c2cccc(Cl)c2)CC1	16µM*	5%	26µM*	-27%
O=[N+]([O-])c1ccc(NN=Cc2ccc(O)cc2)nc1	-9%	nt	5%	nt
C/C(=N\Nc1nc2ccccc2[nH]1)c1ccc2c(c1)OCO2	26µM*	8%	15µM*	nt
